Several values for one entry are separate records, joined by “and”; a condition that tells them apart may be missing. Identical values can stand only once. Where a structure was tested more than once in an assay, its records may differ in their call. Activity calls are given as the source filed them. The calls were made as follows: active = hit-call score of the fitted dose curve at least 0.9, where 1 is the maximum; inactive = score below 0.9.
Tests used:
[1] = read-out: Thrombomodulin, THBD (gene 7056); test: BSK_CASM3C_Thrombomodulin: BioMAP Diversity Plus: CASM3C Assay for Thrombomodulin Biomarker Activity (AID 2283051); conditions: primary human coronary artery smooth muscle cells; actives raise or lower the signal;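 also: thrombomodulin protein level measured by ELISA 24 h after dosing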
[2] = read-out: Tissue Factor, F3 (gene 2152); test: BSK_CASM3C_TissueFactor: BioMAP Diversity Plus: CASM3C Assay for Tissue Factor Biomarker Activity (AID 2283052); conditions: primary human coronary artery smooth muscle cells; actives raise or lower the signal;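 also: cell surface tissue factor protein level read by ELISA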
[3] = read-out: Interferon-gamma inducible Protein 10 (IP10), CXCL10 (gene 3627); test: BSK_hDFCGF_IP10: BioMAP Diversity Plus: hDFCGF Assay for Interferon-gamma inducible Protein 10 (IP10) Biomarker Activity (AID 2283053); conditions: primary human foreskin fibroblasts; actives raise or lower the signal
Summary of the method: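 IP-10 levels, quantified by ELISA, are taken from human foreskin fibroblast cultures 24 h after chemical treatment, with DMSO serving as negative control and baseline for bidirectional analysis.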

[4] = read-out: Urokinase-type plasminogen activator receptor (uPAR), PLAUR (gene 5329); test: BSK_CASM3C_uPAR: BioMAP Diversity Plus: CASM3C Assay for Urokinase-type plasminogen activator receptor (uPAR) Biomarker Activity (AID 2283054); conditions: primary human coronary artery smooth muscle cells; actives raise or lower the signal;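 also: cell-surface uPAR protein level quantified by ELISA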
[5] = read-out: Vascular cell adhesion molecule 1 (VCAM1), VCAM1 (gene 7412); test: BSK_CASM3C_VCAM1: BioMAP Diversity Plus: CASM3C Assay for Vascular cell adhesion molecule 1 (VCAM1) Biomarker Activity (AID 2283055); conditions: primary human coronary artery smooth muscle cells; actives raise or lower the signal;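 also: VCAM-1 protein level quantified by ELISA on the cells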
[6] = read-out: Collagen III, COL3A1 (gene 1281); test: BSK_hDFCGF_CollagenIII: BioMAP Diversity Plus: hDFCGF Assay for Collagen III Biomarker Activity (AID 2283056); conditions: primary human foreskin fibroblasts; actives raise or lower the signal
Summary of the method: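 Cells: human foreskin fibroblasts, primary. Dosing followed by 24 h incubation, then ELISA for collagen III. Both increases and decreases scored relative to DMSO.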

[7] = read-out: Epidermal growth factor receptor (EGFR), EGFR (gene 1956); test: BSK_hDFCGF_EGFR: BioMAP Diversity Plus: hDFCGF Assay for Epidermal growth factor receptor (EGFR) Biomarker Activity (AID 2283057); conditions: primary human foreskin fibroblasts; actives raise or lower the signal
Summary of the method: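 Measured by ELISA: EGFR levels on primary human foreskin fibroblasts 24 h after chemical treatment, analysed relative to DMSO with bidirectional fitting.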

[8] = read-out: Interleukin-8 (IL8), CXCL8 (gene 3576); test: BSK_hDFCGF_IL8: BioMAP Diversity Plus: hDFCGF Assay for Interleukin-8 (IL8) Biomarker Activity (AID 2283058); conditions: primary human foreskin fibroblasts; actives raise or lower the signal
Summary of the method: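 IL-8 levels from compound-treated primary human fibroblasts were read by ELISA at 24 h, with DMSO serving as baseline for bidirectional fitting.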

[9] = BSK_hDFCGF_Proliferation: Cell Proliferation Assessment in the BioMAP Diversity Plus: hDFCGF Assay (AID 2283059); conditions: primary human foreskin fibroblasts;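 also: curves fitted for both rise and fall of signal versus DMSO baseline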
Summary of the method: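 Total protein read at 560 nm after 0.1% SRB staining of TCA-fixed human skin fibroblasts, […]. Activity is fitted in both directions relative to DMSO as baseline.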

[10] = read-out: Macrophage colony-stimulating factor (MCSF), CSF1 (gene 1435); test: BSK_hDFCGF_MCSF: BioMAP Diversity Plus: hDFCGF Assay for Macrophage colony-stimulating factor (MCSF) Biomarker Activity (AID 2283060); conditions: primary human foreskin fibroblasts; actives raise or lower the signal
Summary of the method: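 M-CSF levels, determined by ELISA, are taken at 24 h after dosing human skin fibroblasts. Responses in either direction are fitted with DMSO serving as the baseline.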

[11] = BSK_hDFCGF_SRB: Viability Assessment in the BioMAP Diversity Plus: hDFCGF Assay (AID 2283061); conditions: primary human foreskin fibroblasts;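 also: cells exposed to compound for 24 h before the read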
Summary of the method: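 Cells were dosed with test chemical, cultured 24 h, fixed with 10% TCA, then stained with 0.1% SRB and read at 560 nm. The fibroblasts were human foreskin primary cells, and DMSO served as baseline.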

[12] = read-out: TIMP metallopeptidase inhibitor 1 (TIMP1), TIMP1 (gene 7076); test: BSK_hDFCGF_TIMP1: BioMAP Diversity Plus: hDFCGF Assay for TIMP metallopeptidase inhibitor 1 (TIMP1) Biomarker Activity (AID 2283062); conditions: primary human foreskin fibroblasts; actives raise or lower the signal
Summary of the method: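 Fibroblasts from human foreskin are treated with test chemical and harvested at 24 h. TIMP-1 is quantified by ELISA, and gain or loss of signal is scored against DMSO.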

[13] = read-out: Monokine induced gamma interferon (MIG), CXCL9 (gene 4283); test: BSK_hDFCGF_MIG: BioMAP Diversity Plus: hDFCGF Assay for Monokine induced gamma interferon (MIG) Biomarker Activity (AID 2283063); conditions: primary human foreskin fibroblasts; actives raise or lower the signal
Summary of the method: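 MIG signal, determined by ELISA, reflects 24 h chemical exposure of human skin primary fibroblasts. DMSO serves as negative control and baseline.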

[14] = read-out: Matrix Metallopeptidase 1 (MMP1), MMP1 (gene 4312); test: BSK_hDFCGF_MMP1: BioMAP Diversity Plus: hDFCGF Assay for Matrix Metallopeptidase 1 (MMP1) Biomarker Activity (AID 2283064); conditions: primary human foreskin fibroblasts; actives raise or lower the signal
Summary of the method: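 Primary human foreskin fibroblasts in the hDFCGF system were dosed with test chemical, and MMP1 was measured by ELISA 24 h later. Values come from bidirectional curve fitting against the DMSO baseline.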

[15] = read-out: Vascular cell adhesion molecule 1 (VCAM1), VCAM1 (gene 7412); test: BSK_hDFCGF_VCAM1: BioMAP Diversity Plus: hDFCGF Assay for Vascular cell adhesion molecule 1 (VCAM1) Biomarker Activity (AID 2283065); conditions: primary human foreskin fibroblasts; actives raise or lower the signal;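 as to AC50: VCAM-1 protein level quantified by ELISA after 24 h chemical exposure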
Summary of the method: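 Cells are dosed, cultured for 24 h, then VCAM-1 is quantified by ELISA; signal increases and decreases are both fitted relative to DMSO.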

[16] = read-out: Plasminogen activator inhibitor-1 (PAI1), SERPINE1 (gene 5054); test: BSK_hDFCGF_PAI1: BioMAP Diversity Plus: hDFCGF Assay for Plasminogen activator inhibitor-1 (PAI1) Biomarker Activity (AID 2283066); conditions: primary human foreskin fibroblasts; actives raise or lower the signal
Summary of the method: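 PAI-1 levels, determined by ELISA, served as the endpoint in human foreskin fibroblast cultures exposed to compound for 24 h, with DMSO as baseline.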

[17] = read-out: Intercellular Adhesion Molecule 1 (ICAM1), ICAM1 (gene 3383); test: BSK_KF3CT_ICAM1: BioMAP Diversity Plus: KF3CT Assay for Intercellular Adhesion Molecule 1 (ICAM1) Biomarker Activity (AID 2283067); conditions: primary human keratinocytes with fibroblasts; actives raise or lower the signal
Summary of the method: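 Dose the keratinocyte/fibroblast co-culture, wait 24 h, measure ICAM-1 by ELISA, then fit increases or decreases against DMSO. Cytotoxicity is checked in parallel cultures by SRB total-protein staining.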

[18] = read-out: Interferon-gamma inducible Protein 10 (IP10), CXCL10 (gene 3627); test: BSK_KF3CT_IP10: BioMAP Diversity Plus: KF3CT Assay for Interferon-gamma inducible Protein 10 (IP10) Biomarker Activity (AID 2283068); conditions: primary human keratinocytes with fibroblasts; actives raise or lower the signal
Summary of the method: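 Human keratinocyte plus foreskin fibroblast primary co-culture exposed to test chemical for 24 h; IP-10 measured by ELISA. Concentration-response fitted bidirectionally against DMSO control as baseline.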

[19] = BSK_KF3CT_SRB: Viability Assessment in the BioMAP Diversity Plus: KF3CT Assay (AID 2283069); conditions: primary human keratinocytes with fibroblasts;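 also: total protein by sulforhodamine B staining as a cytotoxicity measure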
Summary of the method: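 Human primary keratinocyte plus foreskin fibroblast co-culture exposed to chemicals for 24 h. Total protein measured by 0.1% sulforhodamine B staining after 10% TCA fixation, read at 560 nm; bidirectional fitting versus DMSO baseline.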

[20] = read-out: Interleukin-1 alpha (IL1a), IL1A (gene 3552); test: BSK_KF3CT_IL1a: BioMAP Diversity Plus: KF3CT Assay for Interleukin-1 alpha (IL1a) Biomarker Activity (AID 2283070); conditions: primary human keratinocytes with fibroblasts; actives raise or lower the signal
Summary of the method: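 Human keratinocyte plus foreskin fibroblast primary co-culture, sampled 24 h after chemical dosing. IL-1a measured by ELISA; responses fitted bidirectionally against DMSO baseline (negative control), so gain or loss of signal both count.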

Measured: AC50

COc1cc(Cl)c(OC)cc1N
inactive: [1] | [2] | [3] | [4] | [5] | [6] | [7] | [8] | [9] | [10] | [11] | [12] | [13] | [14] | [15] | [16] | [17] | [18] | [19] | [20]

c1ccc(Oc2ccccc2)cc1
inactive: [1] | [2] | [3] | [4] | [5] | [6] | [7] | [8] | [10] | [11] | [12] | [13] | [14] | [15] | [16] | [17] | [19]
active: [18] 34.6 µM | [20] 20 µM

C[C@@H]1CCN(C(=O)[C@H](CCCN=C(N)N)NS(=O)(=O)c2cccc3c2NC[C@H](C)C3)[C@@H](C(=O)O)C1
inactive: [1] | [2] | [3] | [4] | [5] | [6] | [7] | [8] | [10] | [11] | [12] | [13] | [14] | [15] | [16] | [17] | [18] | [19] | [20]

CC1(C)CCC[C@]2(C)[C@H]3CCO[C@]3(C)CC[C@@H]12
active: [2] 1.65 µM | [3] 36.5 µM and 37.9 µM | [4] 34 µM and 31.4 µM | [5] 34.1 µM and 33.7 µM | [6] 31.4 µM and 30.6 µM | [7] 32 µM and 33 µM | [8] 37.9 µM and 35.9 µM | [9] 12.1 µM and 30.5 µM | [10] 36.6 µM and 30.8 µM | [11] 33.8 µM and 36.4 µM | [12] 38.6 µM and 32.1 µM | [13] 34.5 µM and 36.6 µM | [14] 35 µM and 36 µM | [15] 38.1 µM and 33.9 µM | [16] 37.2 µM and 31.1 µM | [17] 37.1 µM and 38.1 µM | [18] 37.5 µM and 33.9 µM | [19] 33.4 µM and 36.8 µM | [20] 34.4 µM and 38.9 µM
inactive: [1] | [2]

CC(C=O)Cc1ccc(C(C)(C)C)cc1 (stereo unspecified)
inactive: [1] | [3] | [6] | [8] | [13] | [14] | [15] | [17] | [18] | [19] | [20]
active: [2] 20 µM | [4] 33.7 µM | [5] 27.3 µM | [7] 32.1 µM | [10] 29.5 µM | [11] 35.5 µM | [12] 31.9 µM | [16] 27.4 µM

CC(=O)c1c(C)c([N+](=O)[O-])c(C(C)(C)C)c([N+](=O)[O-])c1C
inactive: [1] | [2] | [3] | [4] | [5] | [6] | [7] | [8] | [10] | [11] | [12] | [13] | [14] | [15] | [16] | [17] | [18] | [19] | [20]

c1ccc2cc(Nc3ccc(Nc4ccc5ccccc5c4)cc3)ccc2c1
inactive: [1] | [2] | [3] | [4] | [5] | [6] | [7] | [8] | [10] | [11] | [12] | [13] | [14] | [15] | [16] | [17] | [18] | [19] | [20]

CN(C)C(=O)Nc1ccc(Oc2ccc(Cl)cc2)cc1
inactive: [1] | [2] | [3] | [4] | [5] | [6] | [7] | [8] | [9] | [10] | [11] | [12] | [13] | [14] | [15] | [17] | [18] | [19] | [20]
active: [16] 0.016 µM

CC1(C)C2=CCCC(C)(C)[C@]23CC[C@H]1C3
inactive: [1] | [7] | [8] | [13] | [14] | [17] | [18] | [19] | [20]
active: [2] 30.9 µM | [3] 34.9 µM | [4] 20 µM | [5] 30.8 µM | [6] 20 µM | [10] 30.2 µM | [11] 31.9 µM | [12] 31.2 µM | [15] 32.9 µM | [16] 32.9 µM

O=C1c2ccccc2C(=O)c2c(O)ccc(O)c21
inactive: [1] | [2] | [3] | [6] | [7] | [8] | [11] | [12] | [13] | [14] | [15] | [17] | [18] | [19] | [20]
active: [4] 4.99 µM | [5] 5.44 µM | [9] 3.14 µM | [10] 1.38 µM | [16] 4.59 µM

O=C(Nc1ccc2c(O)c(N=Nc3ccc(N=Nc4ccc(S(=O)(=O)O)cc4)cc3)c(S(=O)(=O)O)cc2c1)c1ccccc1
active: [3] 25.5 µM and 36.2 µM | [10] 30.8 µM and 29.3 µM | [11] 35.3 µM | [13] 23.6 µM | [15] 15.1 µM
inactive: [1] | [2] | [4] | [5] | [6] | [7] | [8] | [12] | [13] | [14] | [15] | [16] | [17] | [18] | [19] | [20]
